From PubChem
APE1 inh-1 = blocks human APE1 abasic DNA cleavage; P27695; recombinant APE1, TAMRA/BHQ-2 abasic DNA cleavage fluorescence; AID 2517; Potency, µM (series often up to 65.8 µM), for the others: at the top dose activity change, negative = inhibition, usual class: inhibitors; 0.35% of 350,000 active;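 note: potency is the fitted concentration of half-maximal effect; plate controls were vehicle for no effect and reference inhibitor for full effect; nearly all actives have a fitted effect of over 55% in size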
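Kinetic fluorescence read (525 ex/598 em nm, three reads 60 s apart) of AP-site incision; signal = third minus first read. Enzyme 0.75 nM, dual-labelled THF duplex 50 nM, compound preincubation 15 min RT.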
PI5P4Ka inh = PI5P4K alpha (human) kinase inhibition | max response, % | PI5P4Kalpha enzyme, ADP-Glo luminescence, 60 min; hits give low values | AID 652105 | 1.2% of 330,000 active | P48426; active = max response of -50% or lower; inconclusive = between -30% and -50%; inactive = -30% or higher; note: value at the top dose of about 77 µM; % is set by controls: 0 for no effect and ±100 for the full control effect
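Luminescence from ADP-Glo served as readout of PI5P4Kalpha activity in a qHTS format. Reaction: enzyme, substrate, compound, ATP at 5 microM final, 60 min at RT.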
BLM helicase inh-1 = inhibitors of human Bloom syndrome helicase BLM; P54132; recombinant BLM DNA unwinding, fluorescence dequenching; Potency, µM (titrated, usually from 56.1 µM), for inactives: top-dose activity change, negative = inhibition, hits mostly inhibitors; 0.2% of 350,000 active; AID 2528;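 note: potency is the fitted concentration of half-maximal effect; plate controls were vehicle for no effect and no enzyme for full effect; nearly all actives have a fitted effect of over 35% in size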
Target sequence (P54132 whole entry, looked up): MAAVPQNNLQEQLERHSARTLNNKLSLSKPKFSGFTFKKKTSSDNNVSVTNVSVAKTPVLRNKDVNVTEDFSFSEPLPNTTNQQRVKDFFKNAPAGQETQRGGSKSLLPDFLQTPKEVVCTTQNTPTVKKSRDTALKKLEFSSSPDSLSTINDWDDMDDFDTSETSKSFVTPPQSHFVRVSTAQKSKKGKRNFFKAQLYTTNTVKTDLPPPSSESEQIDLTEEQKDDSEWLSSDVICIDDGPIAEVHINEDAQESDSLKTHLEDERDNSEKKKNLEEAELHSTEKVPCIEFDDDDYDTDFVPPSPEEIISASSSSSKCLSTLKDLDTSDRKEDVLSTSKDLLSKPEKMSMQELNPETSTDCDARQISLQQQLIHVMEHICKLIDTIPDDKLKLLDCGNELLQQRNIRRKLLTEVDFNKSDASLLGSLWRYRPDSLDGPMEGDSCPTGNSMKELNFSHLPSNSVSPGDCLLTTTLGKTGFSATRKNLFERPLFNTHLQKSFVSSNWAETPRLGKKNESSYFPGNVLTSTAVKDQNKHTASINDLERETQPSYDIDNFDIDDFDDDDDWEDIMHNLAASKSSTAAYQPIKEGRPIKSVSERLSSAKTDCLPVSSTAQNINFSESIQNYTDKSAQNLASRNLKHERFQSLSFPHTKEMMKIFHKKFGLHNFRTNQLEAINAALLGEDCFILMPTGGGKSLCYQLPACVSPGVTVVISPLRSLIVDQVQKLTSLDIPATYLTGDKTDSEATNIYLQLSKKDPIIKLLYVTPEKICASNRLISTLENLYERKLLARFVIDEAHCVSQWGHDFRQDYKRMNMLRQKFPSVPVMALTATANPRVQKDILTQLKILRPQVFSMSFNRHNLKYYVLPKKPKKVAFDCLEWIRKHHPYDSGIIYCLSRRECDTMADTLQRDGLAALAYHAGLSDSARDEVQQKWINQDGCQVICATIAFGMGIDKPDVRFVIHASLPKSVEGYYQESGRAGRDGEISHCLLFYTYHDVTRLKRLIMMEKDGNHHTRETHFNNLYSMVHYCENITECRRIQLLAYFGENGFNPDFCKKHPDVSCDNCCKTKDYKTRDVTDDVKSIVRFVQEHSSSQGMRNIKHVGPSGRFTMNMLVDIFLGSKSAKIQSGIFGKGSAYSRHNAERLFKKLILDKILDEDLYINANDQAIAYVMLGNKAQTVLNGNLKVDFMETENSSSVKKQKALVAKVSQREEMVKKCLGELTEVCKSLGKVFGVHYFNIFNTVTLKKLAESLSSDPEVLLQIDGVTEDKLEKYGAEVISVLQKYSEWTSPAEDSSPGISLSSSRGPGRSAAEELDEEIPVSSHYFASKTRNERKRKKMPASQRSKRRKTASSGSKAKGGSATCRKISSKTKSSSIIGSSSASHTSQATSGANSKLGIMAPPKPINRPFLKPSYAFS
WRN helicase inh-1 = inhibitors of human WRN helicase | Q14191 | WRN helicase unwinding, fluorescent forked duplex, kinetic | Potency, µM (doses to about 114 µM), without a hit: at the highest dose activity change, negative = inhibition, actives largely listed as inhibitors | 0.46% of 360,000 active; note: potency is the fitted concentration of half-maximal effect; % is set by controls: 0 for no effect and ±100 for the full control effect; nearly all actives have a fitted effect of over 55% in size
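Screening of the MLSMR collection measured strand separation of a quenched forked DNA duplex (100 nM) by 20 nM WRN with 2 mM ATP, all final. Compounds were preincubated with enzyme 15 min at room temperature.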
RECQ1 inh-1 = RECQ1 (human) helicase inhibition | RECQ1 DNA unwinding, red fluorescence kinetic read | 0.54% of 240,000 active | P46063 | Potency, µM (doses to about 57.3 µM), inactives show at the top dose activity, negative = inhibition, hits mostly inhibitors;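 note: potency is the fitted concentration of half-maximal effect; plate controls were vehicle for no effect and no enzyme for full effect; nearly all actives have a fitted effect of over 30% in size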
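RECQ1T1 50 nM; forked duplex (20 bp + 30-nt ss tails) 200 nM, ATP 2 mM final; pH 8.0, 2 mM MgCl2, 2.5 ug/ml poly(dI-dC); 15 min compound preincubation; discontinuous kinetic read over 2 h at RT.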
FEN1 inh-1 = inhibitors of human flap endonuclease 1; Recombinant FEN1 flap cleavage, fluorescence, 15 min; Potency, µM (titrated, usually from 114 µM), for inactives: at the highest dose activity change, negative = inhibition, actives largely listed as inhibitors; 0.35% of 390,000 active; note: potency is the fitted concentration of half-maximal effect; % is set by controls: 0 for no effect and ±100 for the full control effect; nearly all actives have a fitted effect of over 65% in size
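Potency values derive from four-parameter Hill fits of normalized qHTS data. The reaction used 10 nM FEN1 preincubated 15 min at room temperature with compound, then 50 nM DNA substrate, read at 0 and 15 min.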
APE1 dye cs = DNA dye displacement counter-screen activity. shares compounds with APE1 inh-1. DNA fluorescent dye displacement counterscreen, fluorescence. Potency, µM (titrated, usually from 28.5 µM), inactives show at the top dose activity change, negative = inhibition, most hits filed as inhibitors. 7% of 480 active;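 note: loss of thiazole orange fluorescence as the dye is displaced from duplex DNA; potency is the fitted concentration of half-maximal effect; 0% = ThO with dsDNA and no compound and -100% = ThO without dsDNA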
Endo IV inh = counter-screen for APE1 inhibitors: inhibitors of E. coli endonuclease IV; shares compounds with APE1 inh-1; E. coli Endo IV, fluorogenic AP-site DNA cleavage; Potency, µM (series often up to 27.1 µM), inactives show at the top dose activity change, negative = inhibition, hits mostly inhibitors; 4% of 560 active;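 note: potency is the fitted concentration of half-maximal effect; plate controls were uninhibited enzyme wells for no effect and no enzyme buffer wells for full effect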
APE1 inh-2 = APE1 (human) endonuclease inhibition, confirmation; shares compounds with APE1 inh-1; purified APE1, fluorogenic abasic-site DNA cleavage; Potency, µM (series often up to 57.1 µM), without a hit: at the highest dose activity change, negative = inhibition, most hits filed as inhibitors; AID 2572; 44% of 750 active; note: potency is the fitted concentration of half-maximal effect; % is set by controls: 0 for no effect and ±100 for the full control effect; nearly all actives have a fitted effect of over 30% in size
APE1 FP inh = displaces DNA from human APE1 in FP assay; Potency, µM (titrated, usually from 28.5 µM), inactives show top-dose activity, negative = inhibition, hits mostly inhibitors; AID 2573; shares compounds with APE1 inh-1; APE1 binding to TAMRA-labelled double-stranded DNA, fluorescence polarization displacement; 7% of 480 active; note: potency is the fitted concentration of half-maximal effect; % is set by controls: 0 for no effect and ±100 for the full control effect
RECQ1 inh conf = confirmation of human RECQ1 helicase inhibitors; shares compounds with RECQ1 inh-1; RECQ1 helicase DNA unwinding, fluorescence; Potency, µM (series often up to 229 µM), for the others: top-dose activity change, negative = inhibition, usual class: inhibitors; 28% of 610 active; AID 2708; note: potency is the fitted concentration of half-maximal effect; % is set by controls: 0 for no effect and ±100 for the full control effect; nearly all actives have a fitted effect of over 45% in size
RECQ1 ADP FP = counter-screen for RECQ1 inhibitors: ADP displacement; shares compounds with RECQ1 inh-1; ADP fluorescence polarization displacement counterscreen; Potency, µM (highest dose often 228 µM), without a hit: at the highest dose activity change, negative = inhibition, usual class: inhibitors; 27% of 530 active; note: potency is the fitted concentration of half-maximal effect; % is set by controls: 0 for no effect and ±100 for the full control effect; nearly all actives have a fitted effect of over 45% in size
RECQ1 inh-2 = confirmation of human RECQ1 helicase inhibitors; shares compounds with RECQ1 inh-1; recombinant RECQ1 DNA unwinding, red fluorescence; Potency, µM (doses to about 119 µM), for the others: top-dose activity, negative = inhibition, usual class: inhibitors; 15% of 1,100 active; AID 504841; note: potency is the fitted concentration of half-maximal effect; % is set by controls: 0 for no effect and ±100 for the full control effect; nearly all actives have a fitted effect of over 50% in size
FEN1 inh-2 = confirmation of human FEN1 inhibitors; shares compounds with FEN1 inh-1; FEN1 flap cleavage, TAMRA/BHQ2 fluorogenic DNA substrate; Potency, µM, actives largely listed as inhibitors; 79% of 880 active; AID 720498; note: potency is the fitted concentration of half-maximal effect; nearly all actives have a fitted effect of over 60% in size
WRN helicase inh-2 = WRN helicase inhibition, cherry-pick retest; shares compounds with WRN helicase inh-1; Potency, µM (titrated, usually from 57.1 µM), for the others: top-dose activity, negative = inhibition, actives largely listed as inhibitors; AID 720497; WRN helicase DNA unwinding, fluorescence kinetic; 63% of 610 active; note: potency is the fitted concentration of half-maximal effect; nearly all actives have a fitted effect of over 65% in size
TO displacement = counter-screen for WRN helicase inhibitors: DNA binding; Potency, µM (series often up to 57.1 µM), for the others: at the top dose activity change, negative = inhibition, actives largely listed as inhibitors; thiazole orange DNA binding displacement, fluorescence; AID 720499; shares compounds with WRN helicase inh-1; 10% of 610 active;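 note: drop in dye fluorescence marks compound binding to DNA; potency is the fitted concentration of half-maximal effect; % is set by controls: 0 for no effect and ±100 for the full control effect; nearly all actives have a fitted effect of over 60% in size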
BLM helicase inh-2 = blocks human BLM helicase in WRN counterscreen. shares compounds with WRN helicase inh-1. Potency, µM (highest dose often 57.1 µM), inactives show at the highest dose activity change, negative = inhibition, usual class: inhibitors. AID 720503. Recombinant BLM helicase DNA unwinding, red fluorescence. 60% of 610 active; note: potency is the fitted concentration of half-maximal effect; nearly all actives have a fitted effect of over 60% in size
ADP-Glo interf = interferes with ADP-Glo detection without enzyme present; Potency, µM (series often up to 76.9 µM), inactives show top-dose activity change, negative = inhibition, most hits filed as inhibitors; shares compounds with PI5P4Ka inh; ADP-Glo detection counter-screen, luciferase luminescence, no enzyme; AID 743285; 1,100 tested, under 10 active
* marks the source's active call; other numbers are inactive results; i = inactive; ? = inconclusive; / = not tested or not shown; ! = not confirmed by another sample; [ ] = another dose, or the depositor's remark. In the library only some 1.5% were active in any assay of this set; here they are far more common. Unless noted, calls come from the whole dose curve; as a rule, active = well fitted curve in the direction sought with a large enough effect; inconclusive = small, poorly fitted or top-dose-only effect, or another doubt; inactive = no such curve, though single readings can be large; an effect the other way counts as inactive or inconclusive.

SMILES | APE1 inh-1 | PI5P4Ka inh | BLM helicase inh-1 | WRN helicase inh-1 | RECQ1 inh-1 | FEN1 inh-1 | APE1 dye cs | Endo IV inh | APE1 inh-2 | APE1 FP inh | RECQ1 inh conf | RECQ1 ADP FP | WRN helicase inh-2 | TO displacement | BLM helicase inh-2 | others
COc1ccc(C(CC(=O)N2CCCCC2)c2c(OC)cc(OC)c3c(-c4ccccc4)cc(=O)oc23)cc1 (configuration not stated) | 25µM* | -81* | -27% | -9%[11.6 µM] | ? | -20% | 13% | ? | 7.9µM* | 14µM* | / | / | / | / | / | ADP-Glo interf=5%
COc1cc(-c2ccc3ncnc(NCc4ccc(C)o4)c3c2)cc(OC)c1OC | / | / | / | / | / | / | / | / | / | / | / | / | / | / | / | FEN1 inh-2=?
O=C(CCCN1C(=O)/C(=C/c2ccco2)SC1=S)Nc1cccc(C(=O)O)c1 | 7.9µM* | -60* | ? | 35µM* | 8.9µM* | ? | 1% | 106% | ? | -9% | 71µM* | 0%[91.9 µM] | 19µM* | -8% | 19µM*
O=C1C=C(O)c2cccc(O)c2C1=O | ? | ? | 0% | -25% | ? | ? | -3% | -3% | -4%[24.4 µM] | 2% | / | / | / | / | / | RECQ1 inh-2=-11%
O=C1NC(=O)C(=Cc2ccc(Cl)c(Cl)c2)S1 | / | -26 | / | -1% | / | 0% | / | / | / | / | / | / | / | / | /
Cc1ccc(NC(=O)CN2C(=O)S/C(=C\c3cc(C)n(-c4ccc(C(=O)O)cc4)c3C)C2=O)cc1 | 4% | ? | -10% | -10% | ? | ? | / | / | / | / | / | / | / | / | / | RECQ1 inh-2=?
O=C1CCCC2=C1C(c1ccco1)Nc1ccc3ccccc3c12 (configuration not stated) | 14µM* | -64* | -28% | 18µM* | 10µM* | 50µM* | -9% | 4% | 4µM* | ? | 25µM* | 50µM* | 15µM* | -28% | 3µM* | RECQ1 inh-2=16µM*;FEN1 inh-2=76*
CC1(C)CCCN(C(=O)c2coc(=O)c(Br)c2)C1 | 4µM* | -82* | 30% | 18µM* | 11µM* | 56µM* | / | / | 1.3µM* | / | 20µM* | -6%[91.9 µM] | 1.9µM* | ? | 0.48µM*
O=C(O)c1cccc(-c2ccc(/C=c3/sc4nc5ccccc5n4c3=O)o2)c1 | 10µM* | ? | 28% | 40µM* | ? | 13µM* | 6.3µM* | 8% | 5µM* | 7.9µM* | / | / | 4.8µM* | ? | 1.9µM* | FEN1 inh-2=76*
CCOc1ccccc1NC(=O)CN(C)S(=O)(=O)c1cccc2nsnc12 | -41% | 0 | 2% | 6% | -3% | -3% | 0% | 8% | -12%[24.4 µM] | ? | / | / | / | / | /
O=c1c(-c2ccccc2)c[nH]n1-c1cccc([N+](=O)[O-])c1 | ? | -5 | -7% | -1% | -2% | 1% | / | / | / | / | / | / | / | / | /
O=C(COC(=O)c1ccc([N+](=O)[O-])o1)NC1CCCC1 | -18% | 2 | / | -9% | / | ? | / | / | / | / | / | / | / | / | /
COc1cccc(CNS(=O)(=O)c2ccc3c(c2)C(C(C)C)C(=O)N3)c1 (configuration not stated) | / | / | 0% | / | / | 8% | / | / | / | / | / | / | / | / | /
O=C1/C(=C/C=C/c2ccco2)SC(=S)N1c1ccc(O)cc1 | 7.9µM* | -102* | ? | 32µM* | 11µM* | 14µM* | ? | 20% | ? | 9% | ? | -12%[91.9 µM] | 12µM* | ? | 8.6µM*
O=C(Nc1nc(-c2ccco2)c(-c2ccco2)s1)C1CC(=O)N(c2ccc3c(c2)OCCO3)C1 (configuration not stated) | 2.5µM* | -76* | 14µM* | 13µM* | 7.9µM* | ? | 11µM* | 8% | ? | -3% | 28µM* | 40µM* | / | / | / | RECQ1 inh-2=?;ADP-Glo interf=3%
O=c1c(O)c(-c2ccc(O)c(O)c2)oc2cc(O)ccc12 | ? | ? | -26% | 2.4µM* | 3.2µM*! | ? | 2.8µM* | 232%[57.1 µM] | 0.89µM* | 6%[57.1 µM] | / | / | 1.5µM* | -11% | 0.86µM*
